What is called AC50 is the concentration giving half of the maximal activity seen.

Where “and” joins values, the source holds several entries; their conditions need not be identical. Equal entries are not always repeated. Records with an inconclusive call do not appear. The source holds several records for some structures; these can differ, active in one and inactive in another. Calls of active or inactive are those of the source. The calls were made as follows, unless noted: active = hit-call score of the fitted dose curve at least 0.9, where 1 is the maximum; inactive = score below 0.9.

AC50 and outcome data for 18 compounds are collected here from PubChem BioAssay (EPA / NIEHS).

Read-out in test [1]: Interleukin-8 (IL8), CXCL8 (gene 3576)
Kind of test: BSK_3C_IL8: BioMAP Diversity Plus: 3C Assay for Interleukin-8 (IL8) Biomarker Activity (AID 2283020). As to conditions: primary human endothelial cells (HUVEC); actives raise or lower the signal. In short, it runs like this: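 Human vascular endothelial cells (umbilical vein) in the 3C system; IL-8 level detected by ELISA at 24 h post-dose, with DMSO as baseline.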

Read-out in test [2]: Monokine induced gamma interferon (MIG), CXCL9 (gene 4283)
Kind of test: BSK_3C_MIG: BioMAP Diversity Plus: 3C Assay for Monokine induced gamma interferon (MIG) Biomarker Activity (AID 2283021).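 As to AC50: MIG protein level measured by immunoassay in the treated endothelial cultures.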 As to conditions: primary human endothelial cells (HUVEC); actives raise or lower the signal. In short, it runs like this:
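After 24 h of treatment, human umbilical vein endothelial cultures (3C system) had their MIG biomarker level determined by ELISA, with DMSO serving as negative control.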

Test [3] has as its target human Vitamin D Receptor (VDR), VDR (gene 7421) (UniProt P11473). Kind of test: ATG_VDR_TRANS: Attagene TRANS-FACTORIAL HepG2 Assay for human Vitamin D Receptor (VDR) (AID 2283022; active = hit-call score of the fitted dose curve at least 0.9, where 1 is the maximum). The method in brief: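 Multiplexed TRANS reporter in HepG2; 24 h treatment; reporter mRNA by RT-PCR plus capillary electrophoresis; upregulation scored relative to DMSO.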
Test [4] in a line: BSK_3C_SRB: Viability Assessment in the BioMAP Diversity Plus: 3C Assay (AID 2283023).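 Also: cells read 24 h after compound dosing; fitted both ways against DMSO so a hit may be signal rise or drop.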 The settings on record: primary human endothelial cells (HUVEC). The method in brief:
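Overt cytotoxicity is gauged in parallel confluent HUVEC cultures by SRB total-protein staining at the time of biomarker measurement, 24 h after dosing. Gain or loss of signal is fitted versus DMSO.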

Read-out in test [5]: Matrix Metallopeptidase 1 (MMP1), MMP1 (gene 4312)
Briefly: BSK_BE3C_MMP1: BioMAP Diversity Plus: BE3C Assay for Matrix Metallopeptidase 1 (MMP1) Biomarker Activity (AID 2283024). The settings on record: primary human bronchial epithelial cells; actives raise or lower the signal. In short, it runs like this:
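Dose cells, wait 24 h, run MMP1 ELISA; cells are human bronchial epithelial primaries. Both increases and decreases relative to DMSO counted.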

Read-out in test [6]: Pselectin, SELP (gene 6403)
Briefly: BSK_4H_Pselectin: BioMAP Diversity Plus: 4H Assay for Pselectin Biomarker Activity (AID 2283026). The settings on record: primary human endothelial cells (HUVEC); actives raise or lower the signal. The method in brief: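 Human vascular endothelium from umbilical vein; P-selectin measured by ELISA at 24 h post-dose, with cytotoxicity checked by sulforhodamine B total-protein staining in parallel cultures (0.1% SRB after 10% TCA fixation, read at 560 nm).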

A short description of test [7]: BSK_4H_SRB: Viability Assessment in the BioMAP Diversity Plus: 4H Assay (AID 2283027).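 Also: cells exposed to compound for 24 h before staining.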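 As to AC50: curves fitted both ways versus DMSO so AC50 may be loss or gain.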 As to conditions: primary human endothelial cells (HUVEC). The method in brief:
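Absorbance at 560 nm of SRB-stained total protein served as the viability read-out in confluent primary human umbilical vein endothelium 24 h after chemical treatment. Curves were fitted bidirectionally against DMSO as negative control.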

Test [8] in a line: BSK_BE3C_SRB: Viability Assessment in the BioMAP Diversity Plus: BE3C Assay (AID 2283028).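 Also: measured 24 h after chemical dosing.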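 As to AC50: fitted both ways so AC50 may mark signal gain or loss versus DMSO.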 As to conditions: primary human bronchial epithelial cells. The method in brief:
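SRB total-protein staining (0.1%, after TCA fixation) of chemically dosed human bronchial epithelial primary cells at 24 h; DMSO serves as the negative control for bidirectional curve fitting.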

Read-out in test [9]: Thrombomodulin, THBD (gene 7056)
Kind of test: BSK_3C_Thrombomodulin: BioMAP Diversity Plus: 3C Assay for Thrombomodulin Biomarker Activity (AID 2283029). As to conditions: primary human endothelial cells (HUVEC); actives raise or lower the signal. The method in brief: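 Thrombomodulin ELISA, human primary HUVEC, 24 h post-dose; data fitted in both directions relative to DMSO.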

Test [10] is described as follows: BSK_3C_Vis: BioMAP Diversity Plus: 3C Assay for Morphology Visualization (AID 2283025).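 Also: fitted both ways so gain or loss versus DMSO counts.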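 As to AC50: light microscopy image of cell morphology used as background control; cells imaged 24 h after dosing.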 The settings on record: primary human endothelial cells (HUVEC). The method in brief:
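Endothelial cells from human umbilical vein were treated with test chemicals for 24 h and inspected by light microscopy for changes in cell conformation.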

Chain of human Vitamin D Receptor (VDR), VDR (gene 7421) (P11473 whole entry, looked up): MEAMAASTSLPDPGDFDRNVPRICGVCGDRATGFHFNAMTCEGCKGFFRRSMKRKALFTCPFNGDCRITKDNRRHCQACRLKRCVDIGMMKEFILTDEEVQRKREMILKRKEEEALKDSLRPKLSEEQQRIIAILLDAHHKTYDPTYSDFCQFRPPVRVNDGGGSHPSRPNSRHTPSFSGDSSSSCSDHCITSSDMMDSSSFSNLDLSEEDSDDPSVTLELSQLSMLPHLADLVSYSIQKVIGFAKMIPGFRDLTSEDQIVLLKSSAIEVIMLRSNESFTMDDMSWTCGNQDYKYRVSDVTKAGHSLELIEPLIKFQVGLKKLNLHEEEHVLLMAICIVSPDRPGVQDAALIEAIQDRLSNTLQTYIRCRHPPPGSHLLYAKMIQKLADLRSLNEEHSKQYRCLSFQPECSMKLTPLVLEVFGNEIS

In the case of `C=CC(=O)OCC(F)(F)C(F)(F)C(F)(F)C(F)(F)COC(=O)C=C`, the half-maximal activity concentration (AC50) in test [1] is 23.6 µM (active) and 44.4 µM (active); in test [2], 23.5 µM (active) and 26.4 µM (active); in [4], 34.8 µM (active) and 24.8 µM (active); in test [5], 20.4 µM (active) and 20.5 µM (active); in [6] it was 20.6 µM (active) and 28.9 µM (active); in test [7], 47.1 µM (active) and 44.8 µM (active). In addition, the call in [3], in test [8] and in test [9] was inactive.
`CO[Si](OC)(c1ccccc1)c1ccccc1`: the AC50 was 20 µM (active) in test [1], 36.9 µM (active) in test [4] and 37.4 µM (active) in test [10]. The outcome in test [2], in test [3], in test [5], in [6], in test [7] and in test [8] was inactive. In addition, in test [9], the outcome was inactive.
Turning to `O=C(O)C(F)(F)C(F)(F)C(F)(F)C(F)(F)C(F)(F)C(F)(F)C(F)(F)C(F)(F)Cl`, the AC50 in [1] was 45.1 µM (active); in test [2], 55.1 µM (active); in [4], 52.5 µM (active) and 45.1 µM (active); in test [5] it was 7.12 µM (active) and 55.3 µM (active); in [7], 49.7 µM (active) and 52.2 µM (active); in test [8], 41.3 µM (active) and 29.4 µM (active). The AC50 in [9] is 48.5 µM (active) and 45.4 µM (active). Further, the result in test [1], in test [2], in [3] and in [6] was inactive.
For `FC(F)(F)C(F)(F)C(F)(F)C(F)(F)C(F)(F)CCI`, the outcome in test [1], in test [2], in test [3], in test [4], in test [6] and in [7] was inactive. The outcome in test [8] and in test [9] was inactive. Besides, in test [5], the AC50 is 30 µM (active) and 19.5 µM (active).
In the case of `Nc1ccc([N+](=O)[O-])cc1O`, the result in [1], in test [2], in test [3], in [4], in test [5] and in test [10] was inactive. Moreover, the result in test [6], in test [7], in test [8] and in [9] was inactive.
In the case of `FC(F)(F)C(F)(F)C(F)(F)C(F)(F)CCI`, the result in test [1], in test [2], in test [3], in test [4], in [5] and in [6] was inactive. Also, the outcome in test [7], in test [8] and in test [9] was inactive. In addition, the AC50 in [5] is 30 µM (active).
With `CCc1c(Br)c(Br)c(Br)c(Br)c1Br`, the outcome in test [1], in test [2], in [3], in [4], in test [5] and in test [10] was inactive. Further, the result in test [6], in test [7], in test [8] and in [9] was inactive.
Consider `OCCCC(F)(F)C(F)(F)C(F)(F)F`, for which the result in [1], in test [2], in test [3], in test [4], in test [5] and in test [6] was inactive. Besides, the result in test [7], in [8] and in test [9] was inactive.
As to `CC(CCl)OP(=O)(OC(C)CCl)OC(C)CCl` (stereo not drawn), the outcome in test [1], in [2], in [3], in [4], in test [5] and in [10] was inactive. In addition, the outcome in test [6], in test [7], in [8] and in test [9] was inactive.
Regarding `N=C(N)C(F)(F)C(F)(F)C(F)(F)C(F)(F)C(F)(F)C(F)(F)C(F)(F)F`, the result in [1], in test [2], in test [3], in [5], in test [6] and in test [7] was inactive. For the same compound, the outcome in test [8] and in [9] was inactive. Moreover, the AC50 in test [5] is 19.4 µM (active); in test [7], 48.5 µM (active).
On to `CCCCCCC(C)OC(=O)CCCCC(=O)OC(C)CCCCCC` (stereo not drawn), for which the result in [1], in test [2], in test [3], in test [4], in [5] and in [10] was inactive. For the same compound, the outcome in [6], in test [7], in [8] and in test [9] was inactive.
In the case of `FC(F)(F)C(F)(F)C(F)(F)C(F)(F)C(F)(F)C(F)(F)C(F)(F)C(F)(F)F`, the result in test [1], in test [2], in test [3], in [4], in test [5] and in [6] was inactive. The outcome in test [7], in test [8] and in test [9] was inactive.
Consider `CCCCC(CC)COP(=O)(O)OCC(CC)CCCC` (stereo not drawn), for which the result in [1], in test [2], in [3], in [5], in test [6] and in [7] was inactive. For the same compound, the outcome in test [8] and in test [9] was inactive.
In the case of `O=C(O)C(F)(OC(F)(F)C(F)(OC(F)(F)C(F)(F)C(F)(F)F)C(F)(F)F)C(F)(F)F` (stereo not drawn), the result in [1], in [2], in test [3], in [5], in test [6] and in test [7] was inactive. The result in [8] and in test [9] was inactive.
As to `CC(C)(C)C(=O)CC(=O)C(F)(F)C(F)(F)C(F)(F)F`, the outcome in test [1], in test [2], in test [3], in test [5], in test [6] and in test [7] was inactive. In addition, the result in test [8] was inactive. In addition, the AC50 was 5.95 µM (active) in test [6]; 41.2 µM (active) and 47.3 µM (active) in test [9].
For `C#C[C@]1(O)CC[C@H]2[C@@H]3CCc4cc(OC)ccc4[C@H]3CC[C@@]21C`, the AC50 in test [1] is 3.97 µM (active); in [10] it was 37.5 µM (active). Also, the result in test [2], in [3], in test [5], in test [6], in test [7] and in test [8] was inactive. For the same compound, the result in test [9] was inactive.
In the case of `O=P(O)(O)OCCC(F)(F)C(F)(F)C(F)(F)C(F)(F)C(F)(F)C(F)(F)F`, the result in test [1], in test [2], in test [4], in [5], in [6] and in test [7] was inactive. Also, the outcome in test [8] and in test [9] was inactive.
Consider `FC(F)(F)C(F)(F)C(F)(F)C(F)(F)C(F)(F)C(F)(F)C(F)(F)Br`, for which the outcome in [1], in test [2], in test [3], in [5], in test [6] and in test [7] was inactive. The outcome in test [8] and in [9] was inactive. In addition, in test [9], the AC50 is 1.29 µM (active).
